Source: PubChem BioAssay
The list is not random: actives were taken first. Their share in the collection is about 2.8%.
DRD3 agonist: qHTS of D3 Dopamine Receptor Agonist: qHTS | actives 0.58% (n = 410,000) | max activation, % | AID 652048, 2013 | D(3) dopamine receptor (Homo sapiens), P35462 | D3R DiscoveRx beta-arrestin cells, luminescence, 90 min; in the data active = max activation above about 30%; note: 0% is about no effect
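Agonist mode: compounds and dopamine controls were applied to plated cells for 90 min at 37 degrees C after an overnight attachment at 1500 cells/well. Luminescent read-out followed 30 - 60 minutes at room temperature with DiscoveRx detection reagent.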
PI4K2A block: qHTS for small molecular inhibitors of PI4K2A | purified PI4K2A, ADP-Glo luminescence, 1 h; active compounds read low | activity change, negative = inhibition, % at 76.9 µM | actives 0.13% (n = 420,000) | AID 1346378, 2018; in the data active = activity change below about -50%; inconclusive = mostly about -30% to -49%;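 note: -100% = wells without enzyme as full effect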
Target sequence (Q9BTU6 whole entry, looked up): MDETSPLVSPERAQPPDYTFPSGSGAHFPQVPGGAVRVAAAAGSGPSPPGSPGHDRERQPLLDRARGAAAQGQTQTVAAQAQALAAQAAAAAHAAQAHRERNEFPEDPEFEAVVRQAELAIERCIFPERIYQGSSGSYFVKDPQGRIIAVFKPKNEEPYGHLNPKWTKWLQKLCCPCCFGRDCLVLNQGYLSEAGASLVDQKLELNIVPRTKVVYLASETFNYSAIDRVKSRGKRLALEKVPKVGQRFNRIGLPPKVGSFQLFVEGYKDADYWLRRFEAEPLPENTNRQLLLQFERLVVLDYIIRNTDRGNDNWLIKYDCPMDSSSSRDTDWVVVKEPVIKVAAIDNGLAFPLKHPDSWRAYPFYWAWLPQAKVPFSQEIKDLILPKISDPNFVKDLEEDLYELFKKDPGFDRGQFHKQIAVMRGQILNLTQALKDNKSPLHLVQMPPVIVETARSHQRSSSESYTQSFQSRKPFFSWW
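Compounds are screened against recombinant PI4K2A using PI as substrate and ATP, the latter dispensed at 300 microM. Reactions run one hour at ambient temperature before ADP-Glo detection; full inhibition defined by wells lacking enzyme.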
DRD3 antagonist: qHTS of D3 Dopamine Receptor Antagonist: qHTS; actives 2.5% (n = 360,000); AID 652054, 2013; D3R cells, DiscoveRx beta-arrestin luminescence, antagonist mode; active compounds read low; max response, negative = inhibition, %; in the data active = max response below about -50%; inconclusive = no clear call, values can overlap the other calls; note: % is set by controls: 0 for no effect and ±100 for the full control effect
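Cells expressing the human receptor were seeded at 1500 cells/well, incubated overnight at 37 degrees C in 5% CO2, then exposed to library compounds with dopamine controls for 90 minutes at 37 degrees C before luminescent detection.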
Akt phos inh: HTS Assay for Inhibitors of Akt Phophorylation: Primary Screen. AID 651550, 2012. Neuro2A IGF-stimulated pAkt S473 HTRF, 20 min; active compounds read low. activity change, % for hits at 50 µM. actives 0.32% (n = 360,000); in the data active = activity change below about -80%; inconclusive = mostly about -51% to -80%; note: % is set by controls: 0 for no effect and ±100 for the full control effect
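Neuro2A cells in DMEM with 0.5% FBS, overnight at 37 deg C, given compound at single 50 µM final, then IGF (6 nM final) for 20 min at 37 deg C. Lysed; phospho-Akt Ser473 by HTRF after 24 h, 665/615 ratio.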
LDHA inh: qHTS assay for inhibitors of human lactate dehydrogenase | purified LDHA, NADH/diaphorase-resazurin fluorescence; active compounds read low | activity change, % (values are at about 110 or 230 µM) | actives 0.15% (n = 480,000) | AID 1347041, 2019; in the data active = activity change below about -30%; inconclusive = mostly about -25% to -30%;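 note: plate controls were DMSO wells for no effect and wells without enzyme for full effect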
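Enzyme activity of human lactate dehydrogenase 5 (2 nM; 0.06 mM NADH, 0.2 mM pyruvate, 5 min, RT) is measured via a resazurin/diaphorase fluorescence readout of residual NADH.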
RGS4 inhibitor: Inhibitors of Regulator of G Protein Signaling (RGS) 4: qHTS; AID 504845, 2011; Regulator of G-protein signaling 4 (Homo sapiens), P49798; actives 0.039% (n = 390,000); Potency, µM (doses to about 114 µM), for the others: at the highest dose activity change, negative = inhibition, usual class: inhibitors; Transcreener GDP fluorescence polarization, RGS4-accelerated GTP hydrolysis; active = well fitted inhibition curve with a large enough effect; inconclusive = small, poorly fitted or top-dose-only effect; inactive = no such curve, though single readings can be large or run the other way; note: potency is the fitted concentration of half-maximal effect; % is set by controls: 0 for no effect and ±100 for the full control effect; nearly all actives have a fitted effect of over 75% in size
Target sequence (P49798 whole entry, looked up): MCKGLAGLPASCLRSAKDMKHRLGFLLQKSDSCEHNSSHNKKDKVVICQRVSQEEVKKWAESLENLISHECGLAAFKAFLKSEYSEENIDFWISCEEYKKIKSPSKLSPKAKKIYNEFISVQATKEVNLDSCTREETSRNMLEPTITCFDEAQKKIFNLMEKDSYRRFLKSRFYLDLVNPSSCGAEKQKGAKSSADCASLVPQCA
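MLSMR compounds (23 nl, pin-transferred) preincubated 10 min at room temperature with a 500nM (2x) first reagent, then RGS4 at 900nM (2x) plus Transcreener GDP mix added; fluorescence polarization (620/688 nm) read before and after 90 min at 30 °C.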
* marks the source's active call; other numbers are inactive results; i = inactive; ? = inconclusive; . = not tested or not shown; [ ] = dose if it differs, or a comment.

SMILES	DRD3 agonist	PI4K2A block	DRD3 antagonist	Akt phos inh	LDHA inh	RGS4 inhibitor
O=C(CC(=O)c1cc(Cl)ccc1O)c1ccccc1	4	-4	13	i	1	-14%
CSc1nc(-c2ccccc2)[nH]c(=S)c1C(C)=O	-8	-2	-93*	i	-8	-9%
CCCCn1c(=O)[nH]c(=O)c2c1nc(COC(=O)c1ccc(C)cc1)n2CCC	.	.	.	.	2	.
CN(C)CCn1c(=O)n(Cc2ccco2)c(=O)c2c3c(sc21)CCCCC3	2	4	-4	i	-3	16%
COC(=O)c1ccc(CN2CCC(CO)(Cc3cccc(OC)c3)CC2)cc1	-9	0	-80*	i	-1	-13%
N#Cc1nc(-c2cccs2)oc1N1CCN(C(=O)c2ccccc2Cl)CC1	.	.	.	.	3	.
O=C(CCN1CCN(c2cnccn2)CC1)Nc1ccc(F)c(F)c1	.	.	.	.	1	.
O=C(O)CC1S/C(=N/N=C/c2ccc(-c3ccc(Cl)c([N+](=O)[O-])c3)o2)NC1=O (centres undefined)	-9	-2	-3	i	-6	-53%
Cn1cccc1C1CCCN1Cc1nc(-c2ccc(Cl)cc2)no1 (centres undefined)	.	.	.	.	6	.
CCc1nc2c(OCc3ccc(F)c(F)c3)cccn2c1N(C)C(=O)CC(C)C	5	-1	18	i	0	.
Cc1ccc(C2(c3ccc(C)cc3)CC2C(=O)Nc2ccc([N+](=O)[O-])cc2O)cc1 (centres undefined)	-5	5	-66*	i	6	?
CC1CCCN(c2nc(-c3cccnc3)nc3scc(-c4ccccc4)c23)C1 (centres undefined)	34*	1	17	i	4	-4%
COC(=O)c1ccc(CNC(=O)c2ccc3c(c2)CCCC3)cc1	.	.	.	.	-4	.
COc1ccc(-c2cc(-c3ccccc3)c(C#N)c(SCC(=O)O)n2)cc1	-7	-4	-6	i	-24	?
CN1C(=O)/C(=C/c2cc(C(C)(C)C)c(O)c(C(C)(C)C)c2)NC1=S	4	5	-58*	i	1	-30%
COc1cc2c(cc1OC)CN(CC(=O)N1N=C(c3cccs3)CC1c1cccs1)CC2 (centres undefined)	.	.	.	.	10	.
CC(C)CCNC(=O)CCCN1C(=O)C(c2ccccc2)Oc2cccnc21 (centres undefined)	.	.	.	.	-9	.
CCC(=O)N(C)C[C@@H]1Oc2ncc(Br)cc2C(=O)N([C@@H](C)CO)C[C@H]1C	1	-5	-18	i	-4	.
CCC(=O)Nc1cc(C(=O)NCC2CCCN2CC)c(OC)cc1N(C)C (centres undefined)	-38	-2	-91*	.	-1	-2%
Clc1ccc(OCCN2CCCCC2)c(Cl)c1	-32	2	-176*	i	-15	1%
CCOc1ccc(C2CC(=O)NC3=C2C(=O)CCC3)cc1Cl (centres undefined)	12	6	0	-107%*	-1	-4%
Nc1nc(N2CCCCC2)nc2ccccc12	-3	5	1	.	-8	15%
Cc1ccc2oc(/N=C(\N)NC(=O)C(C)(C)C)nc2c1	-14	-5	-52*	i	-6	5%
O=C(NCCN1CCC(n2c(=O)[nH]c3ccccc32)CC1)c1ccc(F)cc1Cl	-16	-1	-77*	i	2	.
O=C(NCCN1CCC(Cc2ccccc2)CC1)C1CCN(S(=O)(=O)N2CCC3(CC2)OCCO3)CC1	-7	-2	-50*	i	-6	-12%[56.9 µM]
SMILES	DRD3 agonist	PI4K2A block	DRD3 antagonist	Akt phos inh	LDHA inh	RGS4 inhibitor
Cc1ccc(NC(=S)NNC(=O)c2cn(C)nc2C)cc1	-6	-3	-67*	i	-5	9%
CC(C(=O)O)n1cnc2ccccc21 (centres undefined)	.	.	.	.	0	.
CC(c1ccco1)N(C(=O)C12CC3CC(CC(C)(C3)C1)C2)c1ccccn1 (centres undefined)	3	-2	-58*	i	2	-23%
CCOc1ccc2oc(C(=O)NC(c3ccc(F)cc3)c3nccn3C)c(C)c2c1 (centres undefined)	.	.	.	.	0	.
O=C1C2CCCN2C(=O)N1CCCCN1CCN(c2cccc(Cl)c2)CC1 (centres undefined)	-1	-1	-58*	i	-3	-38%
NC(=O)CC(NC(=O)Cc1ccc(Br)cc1)c1ccc(N2CCC(Cc3ccccc3)CC2)c([N+](=O)[O-])c1 (centres undefined)	-2	2	-97*	i	-15	19%
COC(=O)c1cc(NC(=O)CSc2nc(C)cc(=O)[nH]2)cc(C(=O)OC)c1	12	3	8	-106%*	-8	17%
CCCNC(=O)C1(C)CCCN(C(=O)c2ccc3c(c2)CCO3)C1 (centres undefined)	3	-5	41	i	-3	.
Cc1ccc(S(=O)(=O)NC(=S)NC2CCCCC2)cc1	0	-2	-14	i	-6	6%
CCOc1cc(C(=O)Nc2cccc3ncccc23)cc(OCC)c1OCC	35*	-6	-17	i	0	24%
Cc1ccc(F)cc1-c1cc(C(=O)NCc2cc(C(F)(F)F)cc(C(F)(F)F)c2)[nH]n1	-13	2	-70*	i	-5	.
COc1ccc(S(=O)(=O)c2nc(-c3ccc(F)cc3)oc2N2CCOCC2)cc1	.	.	.	.	4	.
O=C(NC1CCCC1)c1cccc2ccccc12	.	.	.	.	1	.
Cc1nnc(SCC(=O)NC2CCCCC2)n1N	4	1	20	i	-7	21%
Cc1ccc(CNCCc2cccs2)s1	.	.	.	.	5	.
ClCC(Cl)C[n+]1cccc2ccccc21 (centres undefined)	.	.	.	.	-47*	.
COc1cc2sc3ccc(C#Cc4ccc(N)cc4)cc3c(=O)c2cc1OC	35*	0	6	i	5	-29%
CCCNC(=O)C1CC(c2ccc(C(F)(F)F)cc2)=NO1 (centres undefined)	38*	2	-14	i	-4	-3%
O=C(/C=C/c1ccc(F)cc1)c1cccc(O)c1	.	.	.	.	-5	.
COc1ccccc1NS(=O)(=O)c1ccc2c(c1)OCCO2	-6	0	-11	i	-6	21%
